Measurements: PubChem BioAssay AID1672 (Johns Hopkins Ion Channel Center, 2009)
Out of some 310,000 compounds screened, about 2,600 (0.84%) were called active. The sample holds actives, similar compounds and a random draw of the others, so the mix is not that of the screen.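 The calls were made as follows: active = fluorescence ratio B-score at or below minus 3 SD of library scores, with starting-brightness B-score within 2 SD (cut at about -4.2 in these data); inactive = the rest.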

What follows are compounds tested against Inward rectifier potassium channel 2 (Mus musculus) (UniProt P35561) (assay: blocks the mouse Kir2.1 inward-rectifier potassium channel (AID 1672;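 also: channel flux triggered by added potassium and thallium sulfate stimulus; B-score of peak minus minimum fluorescence over baseline after thallium stimulus; more negative B-score means stronger Kir2.1 block with less thallium influx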)). Conditions: HEK293-Kir2.1, FluxOR thallium flux fluorescence; at 10 µM; active compounds read low.
Inward rectifier potassium channel 2 (Mus musculus), sequence (P35561 whole entry, looked up): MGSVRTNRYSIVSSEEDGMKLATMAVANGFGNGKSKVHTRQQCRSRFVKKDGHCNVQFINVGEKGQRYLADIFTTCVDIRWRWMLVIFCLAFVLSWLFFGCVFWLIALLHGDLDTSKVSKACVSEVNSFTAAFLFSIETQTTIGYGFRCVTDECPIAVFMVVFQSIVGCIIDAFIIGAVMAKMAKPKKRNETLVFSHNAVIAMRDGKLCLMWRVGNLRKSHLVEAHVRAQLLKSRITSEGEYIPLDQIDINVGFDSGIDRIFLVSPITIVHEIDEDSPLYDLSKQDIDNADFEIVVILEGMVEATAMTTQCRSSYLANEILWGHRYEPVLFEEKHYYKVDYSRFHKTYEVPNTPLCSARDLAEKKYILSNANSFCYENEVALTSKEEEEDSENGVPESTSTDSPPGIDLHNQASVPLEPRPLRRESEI

B-score, active:
COc1ccccc1-c1n[nH]c2c1[C@H](C)CC[C@H]2C(C)C -5.83, OC(CNCCc1ccc(Cl)cc1Cl)COc1ccccc1 (centres undefined) -5.54, CC(Nc1nc(N2CCCC2)nc2ccccc12)c1ccccc1 (centres undefined) -4.56, S=C(Nc1ccc(Br)cc1)NC1CCN(Cc2ccccc2)CC1 -9.22, CCCOc1ccc(C(=O)C(CCC(CNCC)C(=O)c2ccc(OCCC)cc2)CNCC)cc1 (centres undefined) -6.16, CSc1ccc(CN(C)CC(=O)NCc2ccc(F)cc2)cc1 -4.3, CC1CCCN(CCOCCOc2ccccc2-c2ccccc2)C1 (centres undefined) -6.74, CCC(=O)OCc1c(C(F)(F)F)nn(C)c1Oc1cccc(C(F)(F)F)c1 -6.22, Cc1ccc(Nc2c3c(nc4ccccc24)CCC3)cc1 -15.2, C=C(C)Cn1c(C)cc(C)c(S(=O)(=O)c2ccccc2C)c1=O -4.55, CCC(Cc1ccccc1)NS(=O)(=O)c1ccc2c(c1)NC(=O)CS2 (centres undefined) -7.18, CCCCCCCCCCOC(=O)Cn1c(COc2cccc(OC)c2)[n+](C)c2ccccc21 -8.13, COCCCNC(=S)N(Cc1ccccc1)Cc1ccc(F)cc1 -4.64, O=C(Cc1c[nH]c2ccccc12)OCCOC(=O)Cc1c[nH]c2ccccc12 -7.97, OC(COc1ccc(F)cc1Cl)CN1CCc2ccccc2C1 (centres undefined) -5.33, CCCC(C(=O)OCCN(CC)CC)(c1ccccc1)c1ccccc1 -5.06, C=CCN(c1ccc(Cl)cc1)S(=O)(=O)c1cccc(C(=O)OCC(=O)N(C)C)c1 -4.24, c1ccc(C2CNCc3c2ccc2ccccc32)cc1 (centres undefined) -11.2

B-score, inactive:
O=C(O)C1CC=CCC1C(=O)Nc1ccccc1C(=O)N1CCN(c2ccccc2)CC1 (centres undefined) -0.23, O=C(NCCCc1ccccc1)C(=O)NCC1OCCN1S(=O)(=O)c1ccccc1 (centres undefined) 0.45, COc1cccc(CN(C)CC(=O)Nc2ccccc2C(=O)Nc2ccccc2)c1 0.2, COc1ccc(OC)c(NC(=S)N2CCc3ccccc3C2)c1 0.14, CN(Cc1c(F)cccc1Cl)C(=O)CNC(=O)c1ccc2c(c1)OCO2 0.45, CCc1noc(C)c1C(=O)Oc1ccc(N(C)S(=O)(=O)c2ccc(C)c(C)c2)cc1 -0.66, Cc1ccc2[nH]c3c(c2c1)CN(C(=O)CN1CCN(c2ccccc2)CC1)CC3 0.62, CN(C)S(=O)(=O)c1ccc(N2CCCC2)c(C(=O)Nc2ccc(Br)cc2F)c1 -0.29, Cc1nn(C)cc1C(=O)c1ccccc1 0.22, COc1ccccc1NC(=O)C(C)OC(=O)c1ccc(-n2cnnn2)cc1 (centres undefined) 1.19, CCOc1ccc(C(=O)Nc2cc(Cl)ccc2-n2cncn2)cc1OC -2.32, CN(C)C(CNC(=O)c1cccc(S(=O)(=O)Nc2ccc(Br)cc2)c1)c1ccco1 (centres undefined) 0.84, CSc1ncc(Sc2ccccc2)c(C(=O)O)n1 0.25, COc1ccccc1CCNC(=O)C(=O)NCCC1CCCCN1S(=O)(=O)c1cccs1 (centres undefined) -1.17, NS(=O)(=O)c1ccc(CCNC(=O)NC2CCCCC2)cc1 -0.34, Cc1cc(C)c(S(=O)(=O)NCC(c2ccc3c(c2)OCO3)N2CCOCC2)c(C)c1 (centres undefined) -1.24, COCCCNC(=S)NC(=O)c1ccccc1 0, CC(C)Sc1nnc([C@H](Cc2ccccc2)NC(=O)OC(C)(C)C)o1 -0.51, CC(=O)OC(C(=O)NC1CCCCC1)c1ccccc1 (centres undefined) -0.67, COc1cccc(CC2(CO)CCCN(Cc3nc(-c4cccs4)oc3C)C2)c1 (centres undefined) -0.22, COc1ccc(C(=O)Nc2cccc(NC(=O)c3ccc(OC)cc3OC)n2)c(OC)c1 1.64, O=C(Nc1ccc(OC(F)(F)F)cc1)c1ccc2c(c1)no[n+]2[O-] 0.38, COc1ccccc1OCC(=O)Nc1ccccc1C(=O)NC1CC1 -0.05, Cc1c(NC(=O)C(C)OC(=O)c2c3c(nc4ccccc24)CCC(C)C3)c(=O)n(-c2ccccc2)n1C (centres undefined) 0.01, COc1ccc(C(=O)c2c3ccc([N+](=O)[O-])cc3[n+]([O-])n2CCCN)cc1 0.68, Cc1csc(NC(=O)CSc2nc(=O)n(CCCN(C)C)c3c2CCC3)n1 1.14, Cc1nnc(SCC(=O)N2CCN(c3ccccc3)CC2)n1-c1ccccc1 0.71, Cc1[nH][nH]c(=O)c1C(c1ccc2c(c1)OCO2)c1c(C)[nH][nH]c1=O -0.12, COc1ccc(Cn2nnc3c(=O)[nH]c(C4CCN(C(=O)c5ccccc5Cl)CC4)nc32)cc1 1.59, Cn1cccc1-c1nc2ccccc2n1C -0.13, COc1cccc(-c2cccc(NC(=O)C3CCN(C4CCC4)CC3)c2)c1 -0.09, COc1ccc2c(c1)CCNC2Cc1ccc(OC)c(O)c1 (centres undefined) 1.91, CC(C)(C)c1cc2cccnc2n1Cc1ccccc1 -3.38, CC1CCN(C(=O)c2ccc3c(c2)NC(=O)CN3)CC1 -1.15, C=CCSc1nnc2c(n1)-c1cccc3cccc-2c13 1.16, COc1ccc(Nc2ncnc3sc(-c4ccccc4)cc23)c(OC)c1 0, CCCOc1ccc(C2c3c(oc4cc(C)c(C)cc4c3=O)C(=O)N2CCCN2CCOCC2)cc1 (centres undefined) 0.6, Cc1ccc2nc(NC(=O)C3CSC4(C)CCC(=O)N34)sc2c1 (centres undefined) -0.28, Cc1cccc(N2CC(C(=O)Nc3ccccc3N3CCCC3)CC2=O)c1C (centres undefined) 0.2, CN1CCN(CCCCOc2cccc3ccccc23)CC1 -1.84, CCc1nnc(NS(=O)(=O)c2ccc(NC(=O)c3cccc(OC(F)(F)C(F)F)c3)cc2)s1 -0.69, C=CCNC(=O)C1CC2c3ccccc3C1c1ccccc12 (centres undefined) -2.23, COc1ccc(CC(=O)NC(C)CCc2ccccc2)cc1 (centres undefined) -1.96, CCOc1ccc(NC(=O)CN(C)C(=O)COc2cccc(CC)c2)cc1OCC -1.11, CCCc1cc(=O)[nH]c(SCC(=O)c2c(N)n(CC(C)C)c(=O)n(C)c2=O)n1 0.93, CCCCC(=O)NCc1ccc(F)cc1 0.15, Cc1cc(OCC(=O)N(C)c2c(N)n(Cc3ccccc3)c(=O)[nH]c2=O)c(C(C)C)cc1Cl -0.39, CC(=O)Nc1cccc(C(=O)OCC(=O)Nc2nnc(-c3ccccc3)o2)c1 -2.17, Cc1ccc(C(=O)C(C)OC(=O)Cc2n[nH]c(=O)c3ccccc23)cc1C (centres undefined) -0.94, O=C(NNC(=O)c1ccc(-c2ccccc2)cc1)Nc1ccccc1 -0.44, Cn1c(CO)cnc1SCc1ccccc1 0.48, CCCCn1c(N)c(N(CCOC)C(=O)c2sc3ccccc3c2Cl)c(=O)[nH]c1=O -0.1, O=C(Nc1ccc(S(=O)(=O)N2CCCCC2)cc1)C1CCN(C(=O)c2ccc(F)cc2)CC1 -0.97, C=CCC1(C(=O)N(C)Cc2ccccc2)CCN(C(=O)OC(C)(C)C)CC1 0.59, CCOc1cc(C(=O)Nc2ccc(S(=O)(=O)Nc3cnc4ccccc4n3)cc2)cc(OCC)c1OCC 1.91, Cc1nc2c(c(C)nn2-c2ccccc2)c(C)c1C -0.74, COc1ccccc1CN1CCN(C(c2ccccc2)c2ccccc2)CC1 -0.07, COc1ccc(Cl)cc1NC(=O)CN1CCN(C(=O)N2CCOCC2)CC1 -2.11, CCN(CC)c1ccc(NC(=O)c2ccc(=O)[nH]c2)cc1S(=O)(=O)Nc1ccc(OC)cc1 0.31, COc1cc(N)c(Cl)cc1C(=O)OCC(=O)c1ccc2c(c1)NC(=O)CO2 0.6, O=C(CCCN=C1NS(=O)(=O)c2ccccc21)OCC(=O)c1ccc(F)c(F)c1 0.45, COc1ccc(N(Cc2ccccc2)S(=O)(=O)c2cccc(C(=O)O)c2)cc1 -0.29, CCc1cccc(C)c1NC(=O)COC(=O)CNC(=O)c1cccs1 -0.01, CCn1c(COc2cccc(OC)c2)nnc1SCC(=O)N1CCOCC1 0.86, O=C1[C@H]2[C@@H](c3ccc(Cl)cc3)N3C(=O)N(c4cccc(F)c4)C(=O)[C@@]3(Cc3ccccc3)[C@H]2C(=O)N1C1CCCCC1 1.66, COc1cccc(NC(=O)CSc2nccn(-c3ccc4c(c3)OCCO4)c2=O)c1 -0.69, COC(=O)c1ccc(NC(=O)c2ccccc2NS(=O)(=O)c2ccccc2)cc1 -0.07, O=C1CSc2ccc(S(=O)(=O)NCc3ccccc3)cc2N1 -1.97, CCn1c(SCC(=O)c2ccc3ccccc3c2)nnc1-c1cccs1 -2.71, S=C(NCCc1ccccc1)NCc1ccccc1Cl -2.33, CCCCn1c(N)c(N(Cc2ccccc2OC)C(=O)COc2cc(C)ccc2Cl)c(=O)[nH]c1=O 0.8, COc1ccc(NS(=O)(=O)c2ccc(C)c(C(=O)N(C)Cc3ccc(OC)cc3OC)c2)cc1 0.75, COc1ccc(CNC(=O)C(=O)N2CCC3(CC2)OCCN3S(=O)(=O)c2ccc(C)cc2)cc1 0.4, CCCC(=O)N1CCc2[nH]c3ccccc3c2C1 0.74, Cc1cc(Nc2ccc(Br)cc2)nc2ccccc12 -0.01, CC(C)CN(C(=O)COC(=O)c1ccc2ccccc2c1)c1c(N)n(Cc2ccccc2)c(=O)[nH]c1=O 1.03
